High-throughput results from PubChem.
In the library only some 7.3% were active in any assay of this set; here they are far more common.
FLuc modulator = qHTS profiling assay for firefly luciferase inhibitor/activator using purifed enzyme and Km concentrations of substrates (counterscreen for miR-21 project) | Luciferin 4-monooxygenase (Photinus pyralis), P08659 | purified FLuc, Km substrates, luminescence inhibition | Potency, µM (doses to about 57.5 µM), most hits filed as inhibitors | 6.9% of 360,000 active; also: nearly all actives have a fitted effect of over 55% in size
Target sequence (P08659 whole entry, looked up): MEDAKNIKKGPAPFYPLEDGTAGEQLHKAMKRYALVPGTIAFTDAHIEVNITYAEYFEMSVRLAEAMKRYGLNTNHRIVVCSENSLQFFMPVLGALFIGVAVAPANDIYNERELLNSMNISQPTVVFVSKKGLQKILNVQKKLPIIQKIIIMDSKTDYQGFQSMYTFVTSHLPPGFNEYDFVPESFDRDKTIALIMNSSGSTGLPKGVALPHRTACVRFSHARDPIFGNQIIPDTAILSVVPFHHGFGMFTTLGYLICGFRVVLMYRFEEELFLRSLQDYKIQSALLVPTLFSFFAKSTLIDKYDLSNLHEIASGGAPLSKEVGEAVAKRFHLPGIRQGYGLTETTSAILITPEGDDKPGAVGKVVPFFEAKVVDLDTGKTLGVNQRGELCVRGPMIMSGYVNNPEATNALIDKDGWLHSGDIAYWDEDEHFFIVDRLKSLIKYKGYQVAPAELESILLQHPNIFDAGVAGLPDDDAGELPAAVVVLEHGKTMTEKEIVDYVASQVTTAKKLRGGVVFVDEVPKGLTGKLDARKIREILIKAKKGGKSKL
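Purified P. pyralis luciferase, 10 nM final, with Km-level 10 uM D-luciferin and 10 uM ATP in 50 mM Tris acetate pH 7.5, 10 mM Mg acetate, 0.01% Tween-20, 0.05% BSA; 6-point qHTS titration about 60 µM downward; luminescence read.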
uPA surface inh = qHTS for Inhibitors of Cell Surface uPA Generation; cell surface uPA generation assay, qHTS; Potency, µM (highest dose often 38.3 µM), most hits filed as inhibitors; 0.31% of 330,000 active; AID 540303, 2011; active = well fitted inhibition curve with a large enough effect; inconclusive = small, poorly fitted or top-dose-only effect; inactive = no such curve, though single readings can be large or run the other way; tested in mouse RAW 264.7 cells; also: nearly all actives have a fitted effect of over 55% in size
NPC1 promoter act = qHTS Assay for NPC1 Promoter Activators; Huh7 NPC1 promoter luciferase reporter, 24 h; Potency, µM (top dose mostly 9.22 µM), most hits filed as activators; 2.4% of 320,000 active; also: nearly all actives have a fitted effect of over 60% in size
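Readout is luciferase luminescence, reflecting NPC1 promoter activation in stably transfected Huh7 cells after 24 h compound exposure at 37 °C in reduced-serum medium with 10% FBS.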
Rab9 promoter act = qHTS Assay for Rab9 Promoter Activators | Huh7 Rab9 promoter-luciferase reporter, luminescence, 24 h | Potency, µM (top dose mostly 9.22 µM), hits mostly activators | AID 485297, 2010 | 2.8% of 320,000 active; also: nearly all actives have a fitted effect of over 60% in size
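Cell-based reporter: Huh7 stable for Rab9 promoter-driven luciferase, plated in reduced-serum medium with 10% FBS at 1500 cells/well, compound-treated 24 h at 37 °C, luminescence read after 10 min reagent.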
SMN2 splice enh = qHTS Assay for Enhancers of SMN2 Splice Variant Expression. HEK293 SMN2-luciferase splicing reporter, luminescence, 30-36 h. Potency, µM (top dose mostly 46.1 µM), most hits filed as activators. 2.8% of 210,000 active. AID 1458, 2008; also: nearly all actives have a fitted effect of over 55% in size
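qHTS luciferase splicing reporter: luminescence rises when SMN2 exon 7 is included in transfected HEK293 cells. Compound exposure lasted 30-36 h at 37C, with 4.5 mM final sodium butyrate as control, followed by a ONE-Glo read.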
ELG1 genotox = qHTS screen for small molecules that induce genotoxicity in human embryonic kidney (HEK293T) cells expressing luciferase-tagged ELG1 | HEK293T ELG1-luciferase reporter, luminescence, 16 h | Potency, µM (titrated, usually from 46 µM), hits mostly activators | 1.3% of 330,000 active | AID 504466, 2011; also: nearly all actives have a fitted effect of over 60% in size
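Screening used a luciferase reporter fused to human ELG1 in HEK293T cells. Luminescence was read on a CCD plate imager after 16 hr exposure and 30 min ONE-Glo incubation.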
Numbers stand for hits; - = inactive; ? = inconclusive; . = no result given; [ ] = remark or other dose. Unless noted, calls follow the shape of the dose curve; as a rule, active = well fitted curve in the direction sought with a large enough effect; inconclusive = small, poorly fitted or top-dose-only effect, or another doubt; inactive = no such curve, though single readings can be large; an effect the other way counts as inactive or inconclusive.

SMILES	FLuc modulator	uPA surface inh	NPC1 promoter act	Rab9 promoter act	SMN2 splice enh	ELG1 genotox
O=C(COC(=O)c1cc2ccccc2cc1O)c1ccccc1	26.9µM	-	-	-	.	?
CCN(Cc1nc(-c2cccc(C)c2)no1)S(=O)(=O)c1ccc(C)cc1	-	.	.	.	-	.
Cc1ccc(C)c(OCc2cc(C(=O)N3CCC(N4CCCC(O)C4)CC3)no2)c1 (centres undefined)	-	-	-	-	.	-
Cc1ccc(NC(=O)c2ccc3ccccc3n2)nc1	1.7µM	-	2.5µM	3.5µM	3.2µM	9.2µM
COc1cc(OC)c(NC(=O)N2CCN3CCCCC3C2)cc1Cl (centres undefined)	-	.	.	.	.	.
N/C(=N\OC(=O)C12CC3CC(CC(C3)C1)C2)c1ccncc1	19µM	-	-	-	.	-
CC(=O)Nc1ccccc1C(=O)C(=O)Nc1ccc(Cl)cc1	-	-	2.2µM	2.5µM	22µM	?
CC(C)C[C@H](NC(=O)C1OC1C(=O)O)C(=O)NCCCCN=C(N)N (some centres undefined)	.	.	-	-	-	.
O=Cc1cc2cc3c(cc2nc1Cl)OCCO3	-	-	-	-	.	?
O=C(Nc1ccc(Oc2cccc3ccccc23)cc1)c1ccco1	24µM	-	-	-	-	?
Cc1ccc2nc(SCC(=O)NCc3ccc(F)cc3)nc(=O)n2c1	-	-	-	-	.	-
Cc1ncc(CO)c(/C=N/NC(=O)c2ccc(Br)cc2)c1O	?	.	-	-	-	-
COc1ccccc1C(=O)Oc1ccc2ccc(=O)oc2c1	?	-	-	-	.	-
O=C(/C=C/c1ccc2c(c1)OCO2)Nc1ccc(Cl)cn1	1.9µM	-	1.1µM	0.56µM	10µM	2.1µM
CCCCC(O)(CCCC)C(=O)NN(C(=O)OC)c1ccc(C)cc1	-	-	-	-	.	-
CCCn1c(SCC(=O)Nc2ccccc2Oc2ccccc2)n[nH]c1=O	-	-	-	-	-	-
COc1ccc(OCC(O)COc2ccc(C(=O)O)cc2)cc1 (centres undefined)	15.1µM	-	-	-	-	-
O=C(CSc1ncnc2c1nnn2-c1ccc(F)cc1)NCc1ccco1	-	-	-	-	-	-
CS(=O)(=O)c1ccc2nc(NC(=O)c3cccc(NS(=O)(=O)c4ccc(F)c(F)c4)c3)sc2c1	24µM	-	-	-	-	-
O=C(Nc1ccc(-n2ccc(C(F)(F)F)n2)cc1)Nc1cccc(Cl)c1	10.7µM	.	-	-	.	-
CCOc1cc(CNC(=O)c2ccc(NC(=O)c3nsc4ccccc34)cc2)ccc1OC	3µM	.	.	.	.	.
Cc1ccc(C(=O)Nc2ncccc2S(=O)(=O)c2ccccc2)cc1	11µM	-	2.8µM	2.8µM	.	?
COc1cc(OC)cc(N2CCN(S(=O)(=O)c3ccc(-n4cnnn4)cc3)CC2)c1	-	-	-	-	-	-
O=C(NC1CC(=O)N(c2cccc(F)c2)C1)C(c1ccccc1)c1ccccc1 (centres undefined)	-	.	.	.	.	.
O=C(Nc1cccc([N+](=O)[O-])c1)c1cc2ccccc2cc1O	0.95µM	-	-	-	.	-
SMILES	FLuc modulator	uPA surface inh	NPC1 promoter act	Rab9 promoter act	SMN2 splice enh	ELG1 genotox
O=C(NNC(=O)c1cc(Cl)ccc1O)c1cccs1	21µM	-	-	-	.	-
NC(=S)n1[nH]c(-c2ccc([N+](=O)[O-])cc2)c(N=Nc2cccc([N+](=O)[O-])c2)c1=O	?	-	-	-	-	-
O=C(N/N=C/c1cc(Br)cs1)c1c[nH]c2ccccc12	17µM	-	?	-	.	-
N#C/C(=C\c1cccnc1)c1ccc([N+](=O)[O-])cc1	-	-	-	-	.	-
COc1cc(OC)cc(-c2cc3cc4c(cc3cn2)OCO4)c1	.	?	.	.	.	4.1µM
COc1ccc(-c2nc3sc(CCNC(=O)c4cc(OC)c(OC)c(OC)c4)c(C)n3n2)cc1	10.7µM	.	.	.	.	.
CCOC(=S)SCc1cn2ccc(C)cc2n1	24µM	-	-	-	-	-
O=C(N/N=C/c1ccccc1[N+](=O)[O-])c1ccc2nc[nH]c2c1	13µM	-	?	2.8µM	.	?
CC(=O)Nc1ccc(C(=O)Cn2c3[n+](c4c(F)c(F)ccc42)CCCCC3)cc1	-	-	-	-	.	-
CSc1ncnc2c1ncn2C1OC(CO)C(O)C1O (centres undefined)	.	.	.	.	-	.
Cc1ccc(-c2noc(CNC(=O)c3ccc(C)c(Cl)c3)n2)cc1	-	.	.	.	-	.
CC(=O)Nc1cccc(NC(=O)CSc2nnc(NC(=O)c3ccco3)s2)c1	19µM	-	-	-	.	-
COC(=O)c1cc2c(cc1NC(=O)c1c(C)nn(-c3ccc(C)cc3)c1-n1cccc1)OCO2	-	.	.	.	.	.
COC(=O)c1c(C)[nH]c(O)c1C=Nc1ccc(C(C)C)cc1	8.5µM	-	?	?	-	?
COc1ccc(/C=N/NC(=O)Cc2cccs2)cc1	17µM	-	?	?	.	?
CC(C)(C)OC(=O)N1CCC(c2c(C(=O)NCCN3CCC(Cc4ccccc4)CC3)cnn2-c2cccc(Cl)c2)CC1	-	.	.	.	.	.
O=C1/C(=C/c2cccnc2)CCC/C1=C\c1cccnc1	-	8.9µM	-	-	-	-
COc1ccccc1C(=O)NC1=NC(c2ccc(Br)cc2)CC(=O)N1 (centres undefined)	4.8µM	.	.	.	11µM	.
Cc1ccc(NC(=O)Cn2c(=O)n(CCC(=O)NCCc3ccccc3)c(=O)c3ccccc32)cc1	-	.	.	.	-	.
COC(=O)CC1C(C)(C)C(O)C2CC3=C4C=C(OC)OC(c5ccoc5)[C@]4(C)CCC3[C@@]1(C)C2=O (some centres undefined)	.	.	.	.	-	.
CCN(CC)C(=O)CSc1nc2c(c(=O)n(C)c(=O)n2C)n1Cc1ccccc1	-	.	.	.	-	.
COc1ccc(-n2nc3c(c2NC(=O)C(=O)N2CCN(C)CC2)CSC3)cc1	-	.	.	.	.	.
Nc1c(C(=O)N2CCCC2)sc2nc3c(cc12)CCCCCC3	?	-	3.2µM	4µM	14µM	-
Clc1ccc(/C=N/Nc2ncnc3nc[nH]c23)cc1	17µM	-	?	?	.	16µM
c1ccn(-c2ccc(-c3ccn[nH]3)cc2)c1	11µM	?	?	?	?	-
SMILES	FLuc modulator	uPA surface inh	NPC1 promoter act	Rab9 promoter act	SMN2 splice enh	ELG1 genotox
COc1ccc(Cn2c(-c3ccc(Br)cc3)c[n+]3ccccc23)cc1	11µM	?	-	-	11µM	-
C#CCN1C(=O)S/C(=C/C=C/c2ccc(N(C)C)cc2)C1=O	2.69µM	-	3.16µM	2µM	7.08µM	9.2µM
Cc1ccc(-c2nc3ccccc3[nH]2)cc1NC(=S)NC(=O)c1ccccc1Br	5.36µM	-	-	-	-	-
COc1ccc(/C=C/c2nc(-c3ccccc3O)n[nH]2)cc1	3.8µM	-	3.5µM	3.5µM	4µM	?
Cc1cccc(NC(=O)CS(=O)(=O)c2cccc3nsnc23)c1	-	.	.	.	.	.
O=[N+]([O-])c1cccc(S(=O)(=O)Nc2cccc(-c3ccc(N4CCOCC4)nn3)c2)c1	2.13µM	-	-	?	.	?
C=CCSC1=N/C(=C\c2sccc2C)C(=O)S1	-	.	-	-	-	-
COc1cc2ccccc2cc1C(=O)Nc1ccc(Br)cn1	?	-	1.58µM	1.78µM	.	?
Cn1nnnc1Sc1ncnc2scc(-c3ccc(C(F)(F)F)cc3)c12	-	?	-	-	.	-
